# According to PubChem BioAssay AID1923 (Vanderbilt High Throughput Screening Facility, 2009):
# The source made the active and inactive calls.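 Rule for the calls: active = compound that boosted calcium signal to a low acetylcholine dose in a dose-dependent way; inactive = the rest.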
# Target: Muscarinic acetylcholine receptor M4 (Rattus norvegicus) (UniProt P08485)
# Test: rat M4 positive allosteric modulator potency, SAR follow-up, cell-based, analogs, calcium mobilization, Gqi5 (AID 1923)
# Conditions: CHO-K1 rM4/Gqi5, calcium mobilization Fluo-4, ACh EC20
# Sequence of Muscarinic acetylcholine receptor M4 (Rattus norvegicus) (P08485 whole entry, looked up): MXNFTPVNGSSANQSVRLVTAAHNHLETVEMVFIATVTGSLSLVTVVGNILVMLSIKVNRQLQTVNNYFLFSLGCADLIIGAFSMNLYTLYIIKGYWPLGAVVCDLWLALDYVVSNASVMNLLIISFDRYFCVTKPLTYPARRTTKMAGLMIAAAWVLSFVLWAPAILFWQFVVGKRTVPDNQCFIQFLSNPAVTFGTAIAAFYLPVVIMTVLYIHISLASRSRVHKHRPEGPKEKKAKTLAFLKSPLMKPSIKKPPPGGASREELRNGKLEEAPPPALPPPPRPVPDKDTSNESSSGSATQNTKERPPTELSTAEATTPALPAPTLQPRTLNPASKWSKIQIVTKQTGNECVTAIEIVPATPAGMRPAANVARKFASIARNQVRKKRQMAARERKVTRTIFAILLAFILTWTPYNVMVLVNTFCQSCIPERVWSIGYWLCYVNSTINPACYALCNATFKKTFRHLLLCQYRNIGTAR
row,Compound,outcome
1,COc1ccc(CNC(=O)c2sc3nc(OCC4CCCN(C)C4)cc(C)c3c2N)cc1 (configuration not stated),inactive
2,Cc1cc(OCc2ccncc2)nc2sc(C(=O)NCc3cc(F)ccc3F)c(N)c12,active; fitted 1.58 uM
3,COCCCNC(=O)c1sc2nc(OCCN3CCOCC3)cc(C)c2c1N,active; fitted 6.25 uM
4,Cc1cc(OCCCN(C)C)nc2sc(C(=O)NCc3cc(F)ccc3F)c(N)c12,active; fitted 2.75 uM
5,Cc1cc(OCCN2CCOCC2)nc2sc(C(=O)NC(C)C)c(N)c12,active; fitted 7.15 uM
6,Cc1cc(OCCN2CCOCC2)nc2sc(C(=O)Nc3ccccc3)c(N)c12,active; fitted 5.81 uM
7,Cc1cc(OCCN2CCOCC2)nc2sc(C(=O)NC(C)(C)C)c(N)c12,active; fitted 8.73 uM
8,Cc1cc(OCc2ccncc2)nc2sc(C(=O)NCc3cccc(F)c3F)c(N)c12,active; fitted 1.61 uM
9,CCCOc1cc(C)c2c(N)c(C(=O)NCc3ccc(OC)cc3)sc2n1,inactive
10,COc1ccc(CNC(=O)c2sc3nc(OCCN(C)C)cc(C)c3c2N)cc1,inactive
11,Cc1cc(OCc2ccccn2)nc2sc(C(=O)NCc3cccc(F)c3F)c(N)c12,active; fitted 5.4 uM
12,COc1ccc(CNC(=O)c2sc3nc(OCc4ccncc4)cc(C)c3c2N)cc1,active; fitted 1.97 uM
13,COc1ccc(CNC(=O)c2sc3nc(OCc4ccccn4)cc(C)c3c2N)cc1,active; fitted 1.77 uM
14,Cc1cc(OCc2ccccn2)nc2sc(C(=O)NCc3cc(F)ccc3F)c(N)c12,inactive
15,COc1ccc(CNC(=O)c2sc3nc(OCCN4CCOCC4)cc(C)c3c2N)cc1,active; fitted 6.47 uM
16,COc1ccc(CNC(=O)c2sc3nc(OCCCN(C)C)cc(C)c3c2N)cc1,inactive
17,COc1ccc(CNC(=O)c2sc3nc(OCc4cccnc4)cc(C)c3c2N)cc1,active; fitted 2.21 uM
18,CCCCCOc1cc(C)c2c(N)c(C(=O)NCc3ccc(OC)cc3)sc2n1,inactive
19,Cc1cc(OCCCN(C)C)nc2sc(C(=O)NC3COC3)c(N)c12,active; fitted 2.58 uM
20,Cc1cc(OCCN2CCOCC2)nc2sc(C(=O)NC3COC3)c(N)c12,active; fitted 7.42 uM
21,COc1ccc(CNC(=O)c2sc3nc(OC(C)C)cc(C)c3c2N)cc1,inactive
22,COc1ccc(CNC(=O)c2sc3nc(OCCN4CCCC4)cc(C)c3c2N)cc1,active; fitted 8.24 uM
